Where “and” joins values, the source holds several entries; their conditions need not be identical. Equal values may be shown once. Inconclusive results are not listed. Where a call stands in place of a potency, no number is given. Calls of active or inactive are those of the source. Unless noted, calls follow the shape of the dose curve; as a rule, active = well fitted curve in the direction sought with a large enough effect; inconclusive = small, poorly fitted or top-dose-only effect, or another doubt; inactive = no such curve, though single readings can be large; an effect the other way counts as inactive or inconclusive.
Assays:
[1] = qHTS Assay for Lipid Storage Modulators (AID 1519; calls by dose curve); details: Drosophila S3 cells, BODIPY lipid droplet/cell ratio, laser cytometry, cells loaded with oleic acid
Method in brief: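 Cells seeded at 5,000 per well were treated with compounds over a concentration series and loaded with oleic acid (400 uM, as added). Lipid droplet fluorescence (488 nm excitation, 500-530 nm channel) was read by laser-scanning cytometry and normalized to 20 uM Triacsin C.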

[2] = molecular target: Alpha-galactosidase A (Homo sapiens) (UniProt P06280); assay: Counterscreen for Glucocerebrosidase Inhibitors: qHTS Assay for Human alpha-Galactosidase at pH 4.5 (AID 992); details: purified enzyme, fluorogenic substrate; series mostly up to 76.9 µM
Method in brief: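 Citrate buffer pH 4.5, Tween-20 0.005%. Enzyme 2 nM, substrate 80 uM, 20 min RT. Stop pH 10. Fluorescence Ex 365/Em 440. AC50 by Hill fit.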

[3] = molecular target: alpha-glucosidase (Oryza sativa, rice) (UniProt Q653V4); assay: Counterscreen for Glucocerebrosidase Inhibitors: qHTS Assay for Rice alpha-Glucosidase at pH 5.0 (AID 997); details: rice alpha-glucosidase enzyme activity; series mostly up to 76.9 µM
Method in brief: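 Endpoint fluorogenic assay at pH 5.0: compounds (0.7 nM to 77 uM) titrated against 4 nM rice enzyme and 400 uM 4-MU-alpha-glucoside for 20 min at room temperature; NaOH/glycine stop, read ex 365/em 440 nm, Hill-fitted AC50.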

[4] = Validation of Assay for Modulators of Lamin A Splicing (AID 1459; active = well fitted curve in the direction sought with a large enough effect in the signal ratio; the % refers to the signal ratio;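 also: cells exposed to compound for two days before reading; ratio rise marks activators and ratio drop marks inhibitors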); details: Lamin A splicing dual RFP/GFP fluorescence reporter; series mostly up to 9.22 µM
Method in brief: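 Dual-reporter HeLa S3 line (lamin A-EGFP minigene, DsRed2) treated with compounds 48 hrs, 0.5% DMSO final. Endpoint: EGFP/DsRed2 total intensity ratio from laser-scanning microplate cytometry.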

[5] = molecular target: DNA repair nuclease/redox regulator APEX1 (Homo sapiens) (UniProt P27695); assay: qHTS Validation Assay for Inhibitors of the Human Apurinic/apyrimidinic Endonuclease 1 (APE1) (AID 1705; also: potency is read from the fitted curve at half-maximal effect;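 as to activity change, negative = inhibition: TAMRA fluorescence gain over two minutes as APE1 cuts a quenched THF abasic duplex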); details: purified APE1 endonuclease activity, fluorescence, titration; series mostly up to 57.1 µM
Method in brief: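 Substrate: 50 nM final fluorophore/quencher THF-abasic duplex. Enzyme preincubated with compounds 15 min, RT. Progress derived from fluorescence difference, third minus first kinetic read.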

[6] = Counterscreen for APE1 Inhibitors: Fluorescent Dye Displacement Validation Assay (AID 1707); details: fluorescent dye displacement from DNA; series mostly up to 57.1 µM
Method in brief: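 Signal: ThO fluorescence (ex 480 nm/em 540 nm) on binding 50 nM dsDNA; displacement by test compound reduces it. Conditions: 250 nM dye, 50 mM Tris-HCl pH7.5, 2 mM MgCl2, 50mM NaCl, 0.01% Tween-20.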

[7] = molecular target: Endonuclease 4 (Escherichia coli (strain K12)) (UniProt P0A6C1); assay: Counterscreen for APE1 Inhibitors: qHTS Validation Assay for Inhibitors of Endonuclease IV (AID 1708); details: E. coli endonuclease IV, DNA cleavage fluorescence; series mostly up to 57.1 µM
Method in brief: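 Enzyme (2 nM) + compound, 15 min RT; add 50 nM TAMRA/BHQ-2 THF-site dsDNA; kinetic read ex525/em598, 3 reads/60 s; activity = read 3 − read 1. Buffer Tris pH 7.5, 50 mM NaCl, 2 mM MgCl2, DTT, Tween-20.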

[8] = qHTS for differential inhibitors of proliferation of Plasmodium falciparum line 7G8 (AID 1815); details: Plasmodium falciparum 7G8 proliferation inhibition; series mostly up to 28.7 µM;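 also: parasite growth measured after three days of incubation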; also: potency is read from the fitted curve at half-maximal effect
[9] = qHTS for differential inhibitors of proliferation of Plasmodium falciparum line GB4 (AID 1816); details: Potency: Plasmodium falciparum GB4 proliferation inhibition; series mostly up to 28.7 µM;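 also: parasite growth measured after 72 h incubation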; also: potency is read from the fitted curve at half-maximal effect
[10] = qHTS for differential inhibitors of proliferation of Plasmodium falciparum line 3D7 (AID 1876); also: potency is read from the fitted curve at half-maximal effect; details: P. falciparum 3D7 proliferation inhibition; series mostly up to 28.7 µM
[11] = qHTS for differential inhibitors of proliferation of Plasmodium falciparum line D10 (AID 1877); details: series mostly up to 28.7 µM;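 also: parasites grown with compound for 72 h before DNA staining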; also: potency is read from the fitted curve at half-maximal effect
[12] = qHTS for differential inhibitors of proliferation of Plasmodium falciparum line Dd2 (AID 1882); details: Potency: Plasmodium falciparum Dd2 proliferation inhibition; series mostly up to 28.7 µM; also: nearly all actives have a fitted effect of over 65% in size
Method in brief: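 SYBR Green DNA fluorescence (ex 485, em 535 nm) after overnight lysis quantifies parasite growth; compound exposure lasted 72 h at 37 C on infected red cells at 2.5% hematocrit, 0.3% parasitemia (final). Artemisinin 0.29 uM and vehicle wells define normalization.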

[13] = qHTS for differential inhibitors of proliferation of Plasmodium falciparum line W2 (AID 1883); details: Potency: Plasmodium falciparum W2 proliferation inhibition; series mostly up to 28.7 µM;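 also: parasites grown with compound for 72 h before lysis and staining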; also: potency is read from the fitted curve at half-maximal effect
[14] = Cell Viability - LYMP2-018 (AID 985); details: LYMP2-018 lymphoblastoid cells, viability (qHTS); series mostly up to 92.2 µM; also: nearly all actives have a fitted effect of over 50% in size; also: potency is read from the fitted curve at half-maximal effect
Method in brief: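 Viability read as CellTiter-Glo luminescence (cellular ATP) after 24 hr compound exposure at 37 C of 2500 LYMP2-018 lymphoblastoid cells/well, pre-plated 5 hr. Hill-equation modelling gave AC50.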

[15] = Cell Viability - LYMP2-022 (AID 987); details: LYMP2-022 lymphoblastoid cell viability; series mostly up to 92.2 µM; also: nearly all actives have a fitted effect of over 55% in size; also: potency is read from the fitted curve at half-maximal effect
Method in brief: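 Cytotoxicity read as decreased cellular ATP (CellTiter-Glo luminescence, 30 min room temperature) after 24 hours compound exposure of 2500 lymphoblastoid LYMP2-022 cells/well at 37 C. Concentration-response data fitted with standard Hill equation for AC50.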

[16] = Cell Viability - LYMP2-024 (AID 988); details: LYMP2-024 lymphoblastoid cell viability; series mostly up to 92.2 µM; also: nearly all actives have a fitted effect of over 60% in size; also: potency is read from the fitted curve at half-maximal effect
Method in brief: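 Cytotoxicity was taken as a decrease in ATP (CellTiter-Glo luminescence) after 24 hr compound exposure at 37 C of LYMP2-024 lymphoblastoid cells, 2500 cells/well. Concentration-response data were fitted to the Hill equation to give AC50.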

[17] = Cell Viability - LYMP1-002 - Assay at 24 hr (AID 993); details: LYMP1-002 lymphoblastoid cells viability; series mostly up to 92.2 µM
Method in brief: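 qHTS cytotoxicity at 24 h: CellTiter-Glo ATP luminescence in lymphoblastoid line LYMP1-002 incubated with compound at 37 °C. Concentration-response modeled with the Hill equation for AC50; tetraoctylammonium bromide served as positive control.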

[18] = Cell Viability - LYMP1-002 - Assay at 40 hr (AID 994); details: LYMP1-002 lymphoblastoid cell viability; series mostly up to 92.2 µM; also: nearly all actives have a fitted effect of over 60% in size; also: potency is read from the fitted curve at half-maximal effect
Method in brief: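 Cytotoxicity was read as loss of cellular ATP (CellTiter-Glo luminescence) after 40 hr compound exposure at 37 C of 2500 LYMP1-002 lymphoblastoid cells per well. Concentration-response data were fitted with the standard Hill equation to give AC50.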

[19] = Cell Viability - LYMP2-020 (AID 986); details: series mostly up to 92.2 µM; also: nearly all actives have a fitted effect of over 55% in size
Method in brief: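 Cytotoxicity in qHTS format: luminescent ATP readout from CellTiter-Glo after 24 h compound exposure at 37 C in complete medium. LYMP2-020 lymphoblastoid cells were seeded at 2500/well; concentration-response data fitted to the Hill equation for AC50.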

[20] = Cell Viability - LYMP2-026 (AID 989); details: LYMP2-026 lymphoblastoid cell viability, qHTS; series mostly up to 92.2 µM; also: nearly all actives have a fitted effect of over 50% in size
Method in brief: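 Cytotoxicity read as ATP-dependent luminescence (CellTiter-Glo, 30 min room temperature) after 24 h compound treatment at 37 C. LYMP2-026 lymphoblastoid line seeded at 2500 cells/well; AC50 derived by standard Hill equation.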

[21] = measured here: cell count channel max response
[22] = measured here: lipid channel max response

Sequence of DNA repair nuclease/redox regulator APEX1 (Homo sapiens) (P27695 whole entry, looked up): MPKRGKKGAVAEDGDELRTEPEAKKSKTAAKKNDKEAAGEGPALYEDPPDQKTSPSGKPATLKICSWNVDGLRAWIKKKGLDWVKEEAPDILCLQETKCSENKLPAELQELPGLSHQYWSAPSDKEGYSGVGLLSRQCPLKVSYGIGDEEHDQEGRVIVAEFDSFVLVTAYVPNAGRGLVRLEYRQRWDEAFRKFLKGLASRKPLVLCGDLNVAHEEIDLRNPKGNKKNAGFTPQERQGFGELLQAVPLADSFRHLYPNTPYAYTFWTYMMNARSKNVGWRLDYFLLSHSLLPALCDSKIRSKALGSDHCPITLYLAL
Sequence of Alpha-galactosidase A (Homo sapiens) (P06280 whole entry, looked up): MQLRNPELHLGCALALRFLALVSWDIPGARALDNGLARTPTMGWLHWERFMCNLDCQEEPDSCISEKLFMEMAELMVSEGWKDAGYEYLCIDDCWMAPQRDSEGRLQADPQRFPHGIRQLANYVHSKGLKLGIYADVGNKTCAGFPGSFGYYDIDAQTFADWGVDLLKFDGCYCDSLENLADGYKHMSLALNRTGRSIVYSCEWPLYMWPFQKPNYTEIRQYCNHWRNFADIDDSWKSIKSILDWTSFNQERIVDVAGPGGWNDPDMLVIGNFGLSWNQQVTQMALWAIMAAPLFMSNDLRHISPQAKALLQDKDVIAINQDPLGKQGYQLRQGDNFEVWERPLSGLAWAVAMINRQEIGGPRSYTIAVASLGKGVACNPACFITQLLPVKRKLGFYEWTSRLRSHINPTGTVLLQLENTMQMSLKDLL

## COc1c(C)c2c(c(O)c1C/C=C(\C)CCC(=O)O)C(=O)OC2
[1]; at 25.7 µM (top of the series)
  activity change, negative = inhibition: -1.1% (inactive)
[1]; [21]
  max response: 6.28%
[1]; [22]
  max response: 5.14%

## C1CCc2nnnn2CC1
[2]
  outcome: inactive
[3]
  outcome: inactive
[4]
  outcome: inactive
[1]; at 25.7 µM (top of the series)
  activity change, negative = inhibition: 0.501% (inactive)
[1]; at 57.5 µM (top of the series)
  activity change, negative = inhibition: 0.8% (inactive)
[1]; [21]
  max response: 12.5% and 9.15%
[1]; [22]
  max response: 18% and 12.4%
[5]
  Potency: inactive
[6]
  outcome: inactive
[7]
  outcome: inactive
[8]
  Potency: inactive
[9]
  Potency: inactive
[10]
  Potency: inactive
[11]
  Potency: inactive
[12]
  Potency: inactive
[13]
  Potency: inactive

## OCc1ccccc1O
[1]; at 57.5 µM (top of the series)
  activity change, negative = inhibition: 1.86% (inactive)
[1]; [21]
  max response: -8.44%
[1]; [22]
  max response: 0.187%

## CN1C2CCC1CC(OC(=O)c1c[nH]c3ccccc13)C2 (stereo not drawn)
[4]
  outcome: inactive
[1]; at 57.5 µM (top of the series)
  activity change, negative = inhibition: 1.19% (inactive)
[1]; [21]
  max response: 10.2%
[1]; [22]
  max response: 11.1%
[5]
  Potency: 39.8 µM (active)
[6]
  outcome: inactive
[7]
  outcome: inactive
[8]
  Potency: 7.08 µM (active)
[9]
  Potency: 11.2 µM (active)
[10]
  Potency: 10 µM (active)
[11]
  Potency: 11.2 µM (active)
[13]
  Potency: 8.91 µM (active)

## CC(C)COC(=O)OCN1C(=O)CN(CCN2CC(=O)N(COC(=O)OCC(C)C)C(=O)C2)CC1=O
[2]
  outcome: inactive
[3]
  outcome: inactive
[4]
  outcome: inactive
[1]; at 57.5 µM (top of the series)
  activity change, negative = inhibition: 1.23% (inactive)
[1]; [21]
  max response: 3.57%
[1]; [22]
  max response: 4.19%
[6]
  outcome: inactive
[7]
  outcome: inactive
[8]
  Potency: inactive
[9]
  Potency: inactive
[10]
  Potency: inactive
[11]
  Potency: inactive
[12]
  Potency: inactive

## CCCCOc1ccc(OCCCN2CCOCC2)cc1
[1]; at 25.7 µM (top of the series)
  activity change, negative = inhibition: -0.243% (inactive)
[1]; [21]
  max response: -13.4%
[1]; [22]
  max response: -13.4%

## CC(CCc1ccccc1)NCC(O)c1ccc(O)c(C(N)=O)c1 (stereo not drawn)
[4]
  outcome: inactive
[1]; at 57.5 µM (top of the series)
  activity change, negative = inhibition: 1.59% (inactive) and 2.63% (inactive)
[1]; [21]
  max response: 0.538% and 18.3%
[1]; [22]
  max response: 3.22% and 11.8%
[5]
  Potency: inactive
[6]
  outcome: inactive
[7]
  outcome: inactive
[8]
  Potency: 7.94 µM (active)
[9]
  Potency: 10 µM (active)
[10]
  Potency: 10 µM (active)
[11]
  Potency: 12.6 µM (active)
[13]
  Potency: 8.91 µM (active)

## C[C@@H](CN(C)C)CN1c2ccccc2Sc2ccccc21
[1]; at 25.7 µM (top of the series)
  activity change, negative = inhibition: -1.55% (inactive)
[1]; [21]
  max response: -4.09%
[1]; [22]
  max response: -6.89%

## CN(C)CCCOc1nn(Cc2ccccc2)c2ccccc12
[1]; at 25.7 µM (top of the series)
  activity change, negative = inhibition: -3.69% (inactive)
[1]; [21]
  max response: 1.49%
[1]; [22]
  max response: -2.83%

## NCCc1ccn[nH]1
[1]; at 25.7 µM (top of the series)
  activity change, negative = inhibition: -0.85% (inactive)
[1]; [21]
  max response: 12.5%
[1]; [22]
  max response: 11.2%

## N[C@@H](Cc1cnc[nH]1)C(=O)O
[2]
  outcome: inactive
[3]
  outcome: inactive
[4]
  outcome: inactive
[1]; at 57.5 µM (top of the series)
  activity change, negative = inhibition: 2.39% (inactive)
[1]; [21]
  max response: -24.8%
[1]; [22]
  max response: -24.4%
[5]
  Potency: inactive
[6]
  outcome: inactive
[7]
  outcome: inactive
[8]
  Potency: inactive
[9]
  Potency: inactive
[10]
  Potency: inactive
[11]
  Potency: inactive
[12]
  Potency: inactive
[13]
  Potency: inactive

## C=C(CC)C(=O)c1ccc(OCC(=O)O)c(Cl)c1Cl
[14]
  Potency: 39.8 µM (active)
[15]
  Potency: 39.8 µM (active)
[16]
  Potency: 39.8 µM (active)
[17]
  Potency: inactive

## Oc1c(I)cc(Cl)c2cccnc12
[18]
  Potency: 50.1 µM (active)

## CC(C)NC[C@@H](O)COc1cccc2ccccc12
[7]
  outcome: inactive

## CNCCC=C1c2ccccc2CCc2ccccc21
[7]
  outcome: inactive

## C[N+]1(CCCCC[N+]2(C)CCCC2)CCCC1
[11]
  Potency: inactive

## CCCCCCc1ccc(O)cc1O
[14]
  Potency: inactive
[19]
  Potency: inactive
[15]
  Potency: inactive
[16]
  Potency: inactive
[20]
  Potency: inactive
[17]
  Potency: inactive
[18]
  Potency: inactive

## CC/C(=C(/CC)c1ccc(O)cc1)c1ccc(O)cc1
[14]
  Potency: inactive
[19]
  Potency: inactive
[15]
  Potency: inactive
[16]
  Potency: inactive
[20]
  Potency: inactive
[17]
  Potency: inactive
[18]
  Potency: inactive
[1]; at 57.5 µM (top of the series)
  activity change, negative = inhibition: 9.04% (inactive)
[1]; [21]
  max response: 9.58%
[1]; [22]
  max response: 18.5%

## CCCC1O[C@@H]2C[C@H]3[C@@H]4CCC5=CC(=O)C=C[C@]5(C)[C@H]4[C@@H](O)C[C@]3(C)[C@]2(C(=O)CO)O1 (stereo partly drawn)
[2]
  outcome: inactive
[3]
  outcome: inactive
